Compounds with a hit are over-represented: about 1.3% of the library has one in this group of screens.
AmpC inh detg = blocks E. coli AmpC beta-lactamase in detergent assay. Potency, µM (highest dose often 114 µM), for the others: at the highest dose activity change, negative = inhibition, hits mostly inhibitors. 370,000 compounds, 0.041% hits. P00811. AmpC hydrolysis of nitrocefin, absorbance 480 nm, 0.01% Triton;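 note: 0% = no-compound wells and -100% = no-enzyme wells; nearly all actives have a fitted effect of over 25% in size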
Target sequence (P00811 whole entry, looked up): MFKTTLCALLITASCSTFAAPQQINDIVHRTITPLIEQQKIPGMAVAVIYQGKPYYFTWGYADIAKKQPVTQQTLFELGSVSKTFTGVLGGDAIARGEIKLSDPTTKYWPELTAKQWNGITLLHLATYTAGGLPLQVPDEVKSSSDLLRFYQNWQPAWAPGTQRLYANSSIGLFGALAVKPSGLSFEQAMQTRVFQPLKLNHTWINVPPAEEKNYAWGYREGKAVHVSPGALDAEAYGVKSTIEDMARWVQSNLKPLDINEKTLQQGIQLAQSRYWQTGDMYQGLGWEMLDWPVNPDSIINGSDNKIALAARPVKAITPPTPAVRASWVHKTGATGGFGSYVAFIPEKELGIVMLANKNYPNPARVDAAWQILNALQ
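20 mM phosphate pH 7.0 + 0.01% (detergent screen) or 0.0001% Triton X-100; 5.3 nM AmpC reagent; cpd preinc 15 min RT; nitrocefin (800 uM stock) to start; A480 q20 s × 4 min; Activity was normalised to no-enzyme and no-compound control wells.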
Vaccinia mCherry = inhibitors of vaccinia virus infection (mCherry reporter signal) | Vaccinia virus mCherry reporter infection, fluorescence | Potency, µM (highest dose often 36.5 µM), for the others: top-dose activity change, negative = inhibition, hits mostly inhibitors | 310,000 compounds, 0.63% hits; calls by dose curve; tested in A549 cells; note: % is set by controls: 0 for no effect and ±100 for the full control effect; nearly all actives have a fitted effect of over 35% in size
Vaccinia Venus = vaccinia inhibition (Venus reporter); Vaccinia virus Venus reporter expression, fluorescence; Potency, µM (series often up to 36.5 µM), inactives show at the highest dose activity change, negative = inhibition, hits mostly inhibitors; 330,000 compounds, 0.46% hits; AID 720580; calls by dose curve; tested in A549 cells; note: % is set by controls: 0 for no effect and ±100 for the full control effect; nearly all actives have a fitted effect of over 30% in size
SARS PLpro yeast = blocks SARS-CoV papain-like protease in a yeast assay; S. cerevisiae expressing SARS-CoV PLpro, growth rescue; Potency, µM (highest dose often 32.9 µM), without a hit: at the top dose activity, positive = growth rescue, actives largely listed as activators; 330,000 compounds, 0.19% hits; AID 485353; calls by dose curve; note: 0% is about no effect; nearly all actives have a fitted effect of over 55% in size
AmpC no deterg = inhibitors of E. coli AmpC beta-lactamase without detergent. 330,000 compounds, 0.52% hits. AmpC nitrocefin hydrolysis, absorbance 480 nm, 0.0001% Triton. AID 485341. Potency, µM (top dose mostly 57.1 µM), inactives show at the top dose activity change, negative = inhibition, actives largely listed as inhibitors;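 note: plate controls were no compound for no effect and no enzyme for full effect; nearly all actives have a fitted effect of over 20% in size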
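20 mM phosphate pH 7.0 + 0.01% (detergent screen) or 0.0001% Triton X-100; 5.3 nM AmpC reagent; cpd preinc 15 min RT; nitrocefin (800 uM stock) to start; A480 q20 s × 4 min; Activity was normalised to no-enzyme and no-compound control wells.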
An asterisk follows results filed as active; ! = repeats disagree. Unless noted, calls come from the whole dose curve; as a rule, active = well fitted curve in the direction sought with a large enough effect; inconclusive = small, poorly fitted or top-dose-only effect, or another doubt; inactive = no such curve, though single readings can be large; an effect the other way counts as inactive or inconclusive. Potency is the fitted concentration of half-maximal effect.

For CCc1nnc(N/N=C/c2cc(C)c(C)cc2C)n1N the results were AmpC inh detg inconclusive, Vaccinia mCherry 10µM*, Vaccinia Venus 13µM*, SARS PLpro yeast -13% and AmpC no deterg -10%.
For O=C(CCl)Nc1ccc(S(=O)(=O)NC2=NCCCCC2)cc1 the results were Vaccinia mCherry 14µM*, Vaccinia Venus inconclusive, SARS PLpro yeast -8% and AmpC no deterg -12%.
CCOC(=O)C(NC(=O)CCl)(Nc1sc(C)c(CC)c1C#N)C(F)(F)F (configuration not stated) was read as AmpC inh detg -9%, Vaccinia mCherry 10µM*, Vaccinia Venus inconclusive, SARS PLpro yeast 7% and AmpC no deterg -16%.
Screening CC1CCc2nn(CC(=O)NCCC3=CCCCC3)cc2C1 (configuration not stated) returned AmpC inh detg inconclusive, Vaccinia mCherry -7%, Vaccinia Venus -16%, SARS PLpro yeast -1% and AmpC no deterg 0.56µM*.
CC(=O)Nc1cccc(NC(=O)CSc2ccc(-c3ccccn3)nn2)c1 was read as AmpC inh detg 0%, Vaccinia mCherry inconclusive, Vaccinia Venus inconclusive, SARS PLpro yeast inconclusive and AmpC no deterg -56%.
Cc1cc(C)c(S(=O)(=O)N2CCN(Cc3ccc4c(c3)OCO4)CC2)cc1C was read as AmpC inh detg 0%, Vaccinia mCherry 2% and Vaccinia Venus -3%.
`CC(C)C(NS(=O)(=O)c1cccs1)C(=O)NCc1ccc2c(c1)OCO2` (configuration not stated) gave AmpC inh detg -1%, Vaccinia mCherry inactive, Vaccinia Venus -9%, SARS PLpro yeast 15% and AmpC no deterg 40µM*.
Screening CCN=c1scc(-c2ccccc2)n1/N=C/c1ccccn1 returned AmpC inh detg -10%, Vaccinia mCherry 5.6µM*, Vaccinia Venus 5%, SARS PLpro yeast -51% and AmpC no deterg 46%.
CCC(C)NC(=O)c1[nH]c2cc(OC)ccc2c1Sc1ccc(C)cc1 (configuration not stated) was read as AmpC inh detg -2%, Vaccinia mCherry -3% and Vaccinia Venus -7%.
Cc1cccc(N(Cc2cc(=O)[nH]c3ccccc23)C(=O)CCl)c1 was read as AmpC inh detg 0%, Vaccinia mCherry inconclusive, Vaccinia Venus 13µM*, SARS PLpro yeast 1% and AmpC no deterg -7%.
`Cc1nn(C)cc1C(=O)Nc1cc(Oc2ccc(Cl)cc2)cc([N+](=O)[O-])c1` gave AmpC inh detg -12%, SARS PLpro yeast -4% and AmpC no deterg -19%.
Screening CCCCCCn1c(=O)n2n(c1=O)[C@@H]1CN(S(=O)(=O)c3ccc(C)cc3)C[C@]1(O)[C@@H](OC(=O)NC1CC1)C2 returned Vaccinia mCherry inconclusive and Vaccinia Venus -24%.
Cn1c(=O)c2c(nc(NCCCCO)n2Cc2ccccc2Cl)n(C)c1=O was read as AmpC inh detg 25%, Vaccinia mCherry -5% and Vaccinia Venus 9%.
For CN(C)CCNC(=O)c1cccc2ccc(-c3ccc(-c4ccccc4)cc3)nc12 the results were Vaccinia mCherry inconclusive and Vaccinia Venus 13µM*.
Screening O=C(Cn1c(-c2cccs2)cc2ccccc21)NCc1ccccc1Br returned AmpC inh detg inconclusive, Vaccinia mCherry -9% and Vaccinia Venus -17%.
For COc1ccc2c(c1)CCc1cnc(-n3ncc(C(=O)N(C)CCc4ccccn4)c3C)nc1-2 the results were Vaccinia mCherry -10% and Vaccinia Venus -30%.
COC(=O)c1c(-c2ccccc2)csc1NC(=O)c1c(-c2ccccc2)noc1C was read as AmpC inh detg 2%, Vaccinia mCherry 6.3µM*, Vaccinia Venus 19%, SARS PLpro yeast -1% and AmpC no deterg -17%.
`O=C(NCc1ccc(F)cc1)C(c1ccccc1)c1ccccc1` gave AmpC inh detg -4%, SARS PLpro yeast 8% and AmpC no deterg -32%.
O=C(NC1CCN(Cc2ccccc2)C1)c1cnn(-c2ncc3c(n2)-c2ccccc2CC3)c1C1CC1 (configuration not stated) was read as Vaccinia mCherry -28% and Vaccinia Venus -6%.
For Cc1nn(C)cc1CNC(=O)/C=C/c1cnn(C)c1 the results were AmpC inh detg inconclusive, Vaccinia mCherry -11%, Vaccinia Venus -7%, SARS PLpro yeast 6% and AmpC no deterg -25%.
Cc1nnc(N2CCC(C(=O)NCCc3ccccc3Cl)CC2)c2nn(-c3ccccc3)c(C)c12 was read as AmpC inh detg 10%, Vaccinia mCherry 28µM* and Vaccinia Venus inconclusive.
`O=[N+]([O-])c1ccc(Nc2nc(N/N=C/c3cccc(F)c3)nc(N3CCCC3)n2)cc1` gave AmpC inh detg -6%, Vaccinia mCherry -27%, Vaccinia Venus -25%, SARS PLpro yeast -16% and AmpC no deterg -16%.
For O=c1[nH]c2ccc(Cl)cc2c(-c2ccccc2)c1SC(=S)N1CCCCC1 the results were AmpC inh detg -1%, Vaccinia Venus inconclusive, SARS PLpro yeast -14% and AmpC no deterg 10µM*.
For CN1OC[C@@H]2CN(C(=S)Nc3ccc(C#N)cc3)[C@H](c3ccc(N4CCCCC4)cc3)C[C@@H]21 the results were Vaccinia mCherry 5% and Vaccinia Venus 0%.
Screening COc1cccc(C(=O)Nc2ccc(-c3nc4ccccc4o3)c(O)c2)c1 returned AmpC inh detg -1%, Vaccinia mCherry inconclusive, Vaccinia Venus inconclusive, SARS PLpro yeast -4% and AmpC no deterg 4µM*.
For CN(C)CCNc1ncnc2c1ncn2[C@H]1CN(Cc2ccco2)C[C@@H](CO)O1 the results were Vaccinia mCherry -4% and Vaccinia Venus -3%.
CCOC(=O)c1sc2nc(-c3ccco3)c3c(c2c1N)CC(C)(C)OC3 was read as AmpC inh detg -11%, Vaccinia mCherry 10µM*, Vaccinia Venus 13µM*, SARS PLpro yeast -4% and AmpC no deterg 34%.
`CCCCS(=O)(=O)/C=C\C=C/S(=O)(=O)CCCC` gave AmpC inh detg 0%, Vaccinia Venus 11µM*, SARS PLpro yeast -33% and AmpC no deterg -16%.
Screening O=S(=O)(Nc1ccc(-c2ccc(N3CCCC3)nn2)cc1)c1ccc(OC(F)(F)F)cc1 returned AmpC inh detg 7%, Vaccinia mCherry -15% and Vaccinia Venus -17%.
CCN(CC(=O)Nc1ccccc1C(F)(F)F)C(=O)CCS(=O)(=O)c1ccc(Cl)cc1 was read as AmpC inh detg -9%, Vaccinia mCherry inconclusive, Vaccinia Venus -28%, SARS PLpro yeast 2% and AmpC no deterg inconclusive.
Cc1cccc(C(=O)NCCc2csc(C)n2)c1 was read as AmpC inh detg -11%, Vaccinia mCherry 0%, Vaccinia Venus 3%, SARS PLpro yeast -12% and AmpC no deterg 3.5µM*.

High-throughput results: PubChem BioAssay, National Center for Advancing Translational Sciences (NCATS)
